The record followed here is the OligoGym collection.
Also: reference of the scale not given here.

The target in one assay is SHOC2. Nature of the assay: pooled miR-30 sensor sort-seq; sequence = guide strand. The following applies: shRNA.
Sequence TTCTCTTCTAGATCCAACTCTC returned a sensor-assay potency score (higher = more potent) of -0.213.

TTTGATCGTATTGTCAACTGAA showed a sensor-assay potency score (higher = more potent) of 0.487.

For TGAATTTTCACTTAGAGCCAGT, the sensor-assay potency score (higher = more potent) is -0.612.

TCCAACTCTCTTAACTTCCTAA had a sensor-assay potency score (higher = more potent) of -0.798.

In turn, TATCTAACTATACTACCTCTGT had a sensor-assay potency score (higher = more potent) of -0.264.

TTGATCGTATTGTCAACTGAAA showed a sensor-assay potency score (higher = more potent) of -1.19.

Sequence TTACTTAATACTTTTGCTCTGG displayed a sensor-assay potency score (higher = more potent) of 0.139.

TATGTGTATAGATCTCTTGGAT registered a sensor-assay potency score (higher = more potent) of -0.313.

Sequence TTGTGAGCTACATCCAGCGTAA came in with a sensor-assay potency score (higher = more potent) of 0.0478.

As to TTGATTGTGAGCTACATCCAGC, the sensor-assay potency score (higher = more potent) was -0.412.

For the sequence TATATCTAACTATACTACCTCT, the sensor-assay potency score (higher = more potent) is -0.42.

TTTGTTCTCTTCTAGATCCAAC showed a sensor-assay potency score (higher = more potent) of -0.823.

The target of the next assay is SHOX2. The description is as above. Particulars: shRNA.
The sequence TTTGAAACCAAACCTGCACTCG displayed a sensor-assay potency score (higher = more potent) of -0.285.

TTTTCTTGTTTTCTACATTTAG yielded a sensor-assay potency score (higher = more potent) of -1.51.

On to TACATTTAGCTCTTCGATTTTG, for which the sensor-assay potency score (higher = more potent) is -1.22.

TTTCTACATTTAGCTCTTCGAT displayed a sensor-assay potency score (higher = more potent) of -1.28.

For TTTATGGAGTTGATTTTCTTGT, the sensor-assay potency score (higher = more potent) is -0.402.

TTCTTGCTGGTGGTCTTGGCGG: the sensor-assay potency score (higher = more potent) is -1.37.

TCCAGGGTGAAATTGGTCCGAC: the sensor-assay potency score (higher = more potent) is -1.19.

TTTGCGATCTTTCAGCTCCGGG: the sensor-assay potency score (higher = more potent) was -1.2.

In the case of TTCTACATTTAGCTCTTCGATT, the sensor-assay potency score (higher = more potent) was -0.898.

On to TTGCGATCTTTCAGCTCCGGGG, for which the sensor-assay potency score (higher = more potent) was -1.14.

TATGAGAACACCTTTATGGAGT came in with a sensor-assay potency score (higher = more potent) of -0.114.

For the sequence TTCTATGCAAGAGTCCATCGTT, the sensor-assay potency score (higher = more potent) turned out to be 0.114.
